The results in this text go back to PubChem BioAssay (Tox21).

The nature of experiment [1]: qHTS assay for small molecules that induce genotoxicity in human embryonic kidney cells expressing luciferase-tagged ATAD5 (AID 651632). Also: % is scaled to controls: 0 for no effect and ±100 for the full control effect; nearly all actives have a fitted effect of over 15% in size. In a few lines:
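Quantitative HTS in HEK293T expressing luciferase-tagged ATAD5, whose levels rise upon DNA damage. Exposure ran 16 hr at 37C and 5% CO2, with luminescence read 30 min after Amplite addition at room temperature.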
Background: Quantitative high-throughput screening tests each substance at several concentrations.

Experiment [2] in a line: qHTS assay for small molecules that induce genotoxicity in human embryonic kidney cells expressing luciferase-tagged ATAD5 - cell viability (AID 651634; calls by dose curve; also: nearly all actives have a fitted effect of over 25% in size; also: potency is read from the fitted curve at half-maximal effect). In short, it runs like this: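 After 15.5 hr incubation with compound at 37C, 5% CO2, HEK293T ATAD5-luciferase cells received CellTiter-Fluor reagent; fluorescence intensity was quantified following 30 min at 37C.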
A short description of experiment [3]: qHTS assay for small molecule disruptors of the mitochondrial membrane potential - cell viability (AID 720634; calls by dose curve; also: nearly all actives have a fitted effect of over 20% in size; also: potency is read from the fitted curve at half-maximal effect). In short, it runs like this:
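ATP-based luminescent viability readout (CellTiter-Glo, 30 min, room temperature) in HepG2 cells multiplexed with the m-MPI membrane potential dye; compound exposure lasted 1 hr at 37 C.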

A short description of experiment [4]: qHTS assay to test for compound auto fluorescence at 535 nm (green) in HepG2 cells (AID 720675). Also: % is scaled to controls: 0 for no effect and ±100 for the full control effect.
Experiment [5] can be described thus: qHTS assay to test for compound auto fluorescence at 460 nm (blue) in HEK293 cells (AID 720678). Also: potency is read from the fitted curve at half-maximal effect. In short, it runs like this: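 HEK293 cells (2,000/well, medium with 10% dialyzed FBS) attached 4-5 hr, then exposed to compound overnight at 37C, 5% CO2. Blue fluorescence read at 405/460 nm, with triamterene as reference fluorophore.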
Experiment [6] is described as follows: qHTS assay to test for compound auto fluorescence at 590 nm (red) in HEK293 cells (AID 720679). Also: % is scaled to controls: 0 for no effect and ±100 for the full control effect. In short, it runs like this:
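HEK293 cells (2,000/well, 10% dialyzed FBS) attached 4-5 hr, then dosed with compound or DMSO and incubated overnight at 37C, 5% CO2. Red fluorescence read at 540/590 nm, Rose Bengal sodium as reference fluorophore.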

Experiment [7] is described as follows: qHTS assay to test for compound auto fluorescence at 535 nm (green) in HEK293 cells (AID 720680). Also: % is scaled to controls: 0 for no effect and ±100 for the full control effect.
Experiment [8] in a line: qHTS assay to test for compound auto fluorescence at 460 nm (blue) in HEK293 cell free culture (AID 720681). Also: potency is read from the fitted curve at half-maximal effect. In a few lines: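 Compounds were added to cell-free DMEM with 10% FBS and fluorescence read directly. The blue channel used 405 nm excitation and 460 nm emission, with triamterene as the reference fluorophore.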
A short description of experiment [9]: qHTS assay to test for compound auto fluorescence at 535 nm (green) in HEK293 cell free culture (AID 720682). Also: % is scaled to controls: 0 for no effect and ±100 for the full control effect. In short, it runs like this:
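Green-channel intensity (Ex/Em 485/535 nm) was recorded from compound-treated wells containing only DMEM with 10% FBS. Fluorescein provided the equivalency standard.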

A short description of experiment [10]: qHTS assay to test for compound auto fluorescence at 590 nm (red) in HEK293 cell free culture (AID 720683). Also: % is scaled to controls: 0 for no effect and ±100 for the full control effect. In a few lines:
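Cell-free wells of DMEM with 10% FBS received compound, and intrinsic fluorescence was read at excitation/emission 540/590 nm. Values expressed as equivalence to Rose Bengal sodium.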

Experiment [11] is described as follows: qHTS assay to test for compound auto fluorescence at 590 nm (red) in HepG2 cell free culture (AID 720684). Also: % is scaled to controls: 0 for no effect and ±100 for the full control effect. In a few lines: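 Auto fluorescence equivalency versus Rose Bengal sodium, red channel Ex/Em 540/590 nm; compounds in cell-free MEM/10% FBS; DMSO vehicle control.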
Experiment [12] can be described thus: qHTS assay to test for compound auto fluorescence at 535 nm (green) in HepG2 cell free culture (AID 720686). Also: % is scaled to controls: 0 for no effect and ±100 for the full control effect.
A short description of experiment [13]: qHTS assay to test for compound auto fluorescence at 460 nm (blue) in HepG2 cells (AID 720687). Also: potency is read from the fitted curve at half-maximal effect. In short, it runs like this:
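HepG2 cells in MEM with 10% FBS, attached overnight at 37 C, were exposed to compound or DMSO for 1 hr at 37 C, 5% CO2. Blue fluorescence was read at 405/460 nm, with triamterene as reference fluorophore.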

Experiment [14] deals with Glucocorticoid receptor (Homo sapiens) (UniProt P04150). Nature of the experiment: qHTS assay to identify small molecule antagonists of the glucocorticoid receptor (GR) signaling pathway (AID 720692; active = well fitted inhibition curve with a large enough effect in the signal ratio in the repeat runs, not every such curve was filed as active; the % refers to the signal ratio; also: potency is read from the fitted curve at half-maximal effect). In a few lines: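 Quantitative HTS in antagonist format: HeLa cells expressing endogenous GR and a stably integrated GRE-bla reporter, stimulated with 5 nM dexamethasone (final) alongside test compounds for 18 h.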

Experiment [15] in a line: qHTS assay for small molecule agonists of the p53 signaling pathway - cell viability (AID 651633; calls by dose curve; also: nearly all actives have a fitted effect of over 30% in size; also: potency is read from the fitted curve at half-maximal effect). In a few lines: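 p53RE-bla cells were treated with compound for 16 hours at 37 C. Cytotoxicity was then measured as CellTiter-Glo luminescence after 30 min at room temperature.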
Experiment [16] in a line: qHTS assay for small molecule disruptors of the mitochondrial membrane potential (AID 720635). Also: potency is read from the fitted curve at half-maximal effect. In a few lines: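 HepG2 cells exposed to compound 1 hr at 37C, then Mito-MPS dye 30 min. Ratio read of aggregate (540/590 nm) versus monomer (490/535 nm) fluorescence.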
Experiment [17] deals with Glucocorticoid receptor (Homo sapiens) (UniProt P04150). Nature of the experiment: qHTS assay to identify small molecule agonists of the glucocorticoid receptor (GR) signaling pathway (AID 720691; active = well fitted activation curve with a large enough effect in the signal ratio in the repeat runs, not every such curve was filed as active; the % refers to the signal ratio; also: % is scaled to controls: 0 for no effect and ±100 for the full control effect). In short, it runs like this:
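Cells: GR-bla HeLa, endogenous GR with stably integrated GRE-beta-lactamase reporter. Treatment 18 h, 37 C, compounds delivered in DMSO. Detection via LiveBLAzer B/G FRET substrate, 2 h RT, fluorescence intensity.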

The nature of experiment [18]: qHTS assay to test for compound auto fluorescence at 590 nm (red) in HepG2 cells (AID 720674). Also: % is scaled to controls: 0 for no effect and ±100 for the full control effect. In a few lines: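 Seeding: 2,000 HepG2 cells/well, MEM/10% FBS, overnight 37 C. Dosing: compound vs DMSO. Incubation: 1 hr, 37 C, 5% CO2. Read: fluorescence 540 ex/590 em, Rose Bengal sodium as red reference.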
Experiment [19] can be described thus: qHTS assay to test for compound auto fluorescence at 460 nm (blue) in HepG2 cell free culture (AID 720685). Also: potency is read from the fitted curve at half-maximal effect. In a few lines:
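Cell-free plates of MEM plus 10% FBS received 23 nL compound or DMSO vehicle; blue-channel (405/460 nm) intensity scored against triamterene as reference fluorophore.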

A number with no mark means an inactive call. Inconclusive results are not listed. Activity calls are given as the source filed them. Unless noted, calls follow the shape of the dose curve; as a rule, active = well fitted curve in the direction sought with a large enough effect in the repeat runs; inconclusive = weak or mixed curves; inactive = no such curve, though single readings can be large; an effect the other way counts as inactive or inconclusive.
Tags tell the direction and shape of the fitted curve or compound fluorescence and quenching.

Sequence of Glucocorticoid receptor (Homo sapiens) (P04150 whole entry, looked up): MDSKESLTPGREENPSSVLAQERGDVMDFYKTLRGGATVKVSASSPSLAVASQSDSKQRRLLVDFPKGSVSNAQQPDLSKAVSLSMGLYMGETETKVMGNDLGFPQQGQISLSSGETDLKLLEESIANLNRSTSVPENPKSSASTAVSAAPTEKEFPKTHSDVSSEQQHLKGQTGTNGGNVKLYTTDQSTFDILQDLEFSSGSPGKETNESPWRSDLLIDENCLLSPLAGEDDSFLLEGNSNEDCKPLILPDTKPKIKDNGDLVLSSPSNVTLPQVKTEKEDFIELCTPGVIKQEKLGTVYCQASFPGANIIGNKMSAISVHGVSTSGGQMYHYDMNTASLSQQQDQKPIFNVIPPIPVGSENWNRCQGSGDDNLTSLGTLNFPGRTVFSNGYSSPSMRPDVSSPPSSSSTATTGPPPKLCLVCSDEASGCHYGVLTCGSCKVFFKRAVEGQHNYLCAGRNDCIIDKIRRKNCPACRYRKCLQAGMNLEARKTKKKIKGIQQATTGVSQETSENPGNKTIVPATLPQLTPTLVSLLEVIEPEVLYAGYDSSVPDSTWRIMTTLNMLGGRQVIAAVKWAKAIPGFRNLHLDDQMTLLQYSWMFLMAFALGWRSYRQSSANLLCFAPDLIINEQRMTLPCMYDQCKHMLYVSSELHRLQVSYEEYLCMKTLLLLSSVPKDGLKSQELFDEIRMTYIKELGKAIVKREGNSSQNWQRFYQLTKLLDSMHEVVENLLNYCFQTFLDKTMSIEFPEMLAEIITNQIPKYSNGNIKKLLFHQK

With `CCCCCCCCC(CCCCCC)C(=O)O` (stereo not given), the Potency entry in experiment [1], in experiment [2], in [3], in experiment [5], in experiment [8] and in [13] was “inactive” throughout. For the same molecule, the result in experiment [4], in experiment [6], in experiment [7], in experiment [9], in experiment [10] and in experiment [11] was inactive. The outcome in experiment [12] was inactive. Moreover, the Potency in [14] was 38.9 µM (active).
As to `CCOC(=O)C1=C(C)NC(C)=C(C(=O)OC)C1c1cccc(Cl)c1Cl` (stereo not given), the Potency result in [1], in experiment [15], in experiment [2], in experiment [5], in [8] and in experiment [17] was “inactive” each time. For the same molecule, the Potency in [16] is 19.7 µM (active); in [14], 10.7 µM (active). Moreover, the result in experiment [4], in [6], in [7], in [9], in [10] and in [11] was inactive. In addition, the result in experiment [12] was inactive.
For the molecule `N#CCc1ccc(Cl)cc1Cl`, the Potency result in experiment [1], in experiment [15], in experiment [3], in experiment [5], in experiment [8] and in experiment [13] was “inactive” in each case. Moreover, the molecule was called inactive in [4], in [6], in [7], in [9], in [10] and in [11]. Also, the molecule was called inactive in experiment [12].
As for `CCCCC(CC)CN` (stereo not given), the Potency result in experiment [1], in experiment [15], in [2], in [5], in experiment [8] and in experiment [19] was “inactive” in each case. The Potency result in experiment [13] and in experiment [17] was “inactive” each time. The outcome in experiment [18], in experiment [4], in experiment [6], in experiment [7], in experiment [9] and in experiment [10] was inactive. Also, the outcome in experiment [11] and in [12] was inactive.
On to `COc1ccccc1NC(=O)c1cc2ccccc2cc1O`, for which the Potency entry in experiment [1] and in experiment [17] was “inactive” in each case. In addition, the Potency in experiment [15] was 54.5 µM (active); in experiment [3] it was 7.7 µM (active); in experiment [5], 39.8 µM [fluorescent] (active); in experiment [8], 44.7 µM (active); in experiment [19], 39.8 µM [fluorescent] (active); in experiment [13], 39.8 µM [fluorescent] (active). Moreover, the Potency in experiment [14] was 38.9 µM (active). In addition, the outcome in [18], in [4], in experiment [6], in experiment [7], in experiment [9] and in [10] was inactive. Moreover, the molecule was classed as inactive in experiment [11] and in experiment [12].
Consider `O=[N+]([O-])c1ccc(O/N=C/c2cc(Br)c(O)c(Br)c2)c([N+](=O)[O-])c1`, for which the Potency entry in [1], in experiment [5], in experiment [8], in [19] and in experiment [13] was “inactive” throughout. The results for the Potency in experiment [2], in experiment [3] and in experiment [16] were 24.2 µM (active), 12.1 µM (active) and 0.859 µM (active), respectively. Further, the molecule was called inactive in experiment [18], in experiment [4], in experiment [6], in experiment [7], in experiment [9] and in [10]. The molecule was classed as inactive in experiment [11] and in experiment [12].
Regarding `COc1ccccc1N1CCN(CC(O)COc2cccc3ccccc23)CC1` (stereo not given), the Potency result in experiment [1], in [15], in experiment [2], in experiment [3], in [8] and in [19] was “inactive” each time. In addition, the Potency result in [13] and in experiment [17] was “inactive” each time. The outcome in experiment [18], in experiment [4], in [6], in experiment [7], in experiment [10] and in [11] was inactive. The outcome in experiment [12] was inactive.
As to `O=C(OCC(O)CO)c1ccccc1Nc1ccnc2cc(Cl)ccc12` (stereo not given), the Potency entry in [1], in experiment [15], in experiment [2] and in [3] was “inactive” each time. In [18], the fluorescence, relative to Rose Bengal is 0.0018% [at 18.6 µM]. In addition, the fluorescence, % of fluorescein control was 0.0219% [at 18.6 µM] in [4] and -0.0285% [at 18.6 µM] in experiment [12]. The fluorescence, % of fluorescent control was -0.0042% [at 18.6 µM] in experiment [6], 0.416% [at 18.6 µM] in experiment [8], 0.0763% [at 18.6 µM] in experiment [10] and 0.322% [at 18.6 µM] in experiment [13]. Further, the fluorescence, % of fluorescein in experiment [7] is -0.106% [at 18.6 µM]. Further, the activity change in [9] is 0.0295% [at 18.6 µM]. Moreover, the fluorescence, % of Rose Bengal in experiment [11] was 0.268% [at 18.6 µM].
